# About 83,000 compounds went through this panel and 20% of them were active in at least one assay; those are over-represented in the sample as a whole.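 Treatment: one concentration, 48 hours, 96-well format. Scoring: percent growth, with anything below 10 considered active.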 Unmarked numbers belong to inactive results. Active and inactive are the calls of the source.
# System: NCI/ADR-RES ovarian
# Assay: NCI-60 one-dose screen, 48 h (100 = growth as untreated, 0 = no growth, -100 = all killed)
# Settings: 10 µM
# Procedure: Growth inhibition of the NCI/ADR-RES human […] tumor cell line is measured as a screen for anti-cancer activity. Cells are grown in 96 well plates and exposed to the test compound for 48 hours. Compounds are tested at a single concentration, which is 10^-5 M for most compounds. The reported endpoint is percent growth (GI% or GIPRCNT), where numbers from 0 - 100% represent growth inhibition, and numbers from -100% - 0 represent cell death. For example, a value of 40 represents 60% growth inhibition. A value of 0 means no net growth occurred over the course of the experiment. A value of -40 indicates 40% of cells at the beginning of the experiment died by the end of the experiment. A value of -100 means all cells are dead at the end of the experiment.
# NCI-60 Human Tumor Cell Lines Screen was performed using the standard one-dose NCI protocol, which is described in more detail at https://dtp.cancer.gov/discovery_development/nci-60/default.htm.
# Compounds with GIPRCNT values below 10 were considered active. Activity score was based on GIPRCNT using the following formula: […]
# Score is 0 for GIPRCNT values of 100 or above, 50 for GIPRCNT values of 0, and 100 for GIPRCNT values of -100.
row,SMILES,growth
1,CCOC(=O)C1=C(N)N(c2ccccc2)C2=C(C(=O)CC(C)(C)C2)C1c1ccc(Cl)cc1 (stereo not given),25.6%
2,CN1CCN(c2ccc(Nc3nc(N4CCN(S(=O)(=O)c5ccc(F)cc5)CC4)c4sccc4n3)cc2)CC1,-83% (active)
3,CN1CCCN(Cc2ccc(C(=O)Nc3cccc(Nc4ccc5cc(O)ccc5n4)c3)cc2C(F)(F)F)CC1,90.7%
4,Cc1ccc(/C=C/C(=O)c2ccc(NC(=O)CSc3nnc(-c4c[nH]c5ccccc45)n3-c3ccccc3)cc2)cc1,93.6%
5,Cc1noc2c(Cc3ccc([N+](=O)[O-])cc3)nn(CC(=O)N/N=C/c3ccc(Cl)cc3)c(=O)c12,45.9%
6,COc1cc2c(c(OC)c1OC)C(=O)CC(c1cccc(NC(=O)c3cccc(N)c3)c1)O2 (stereo not given),68.2%
7,CN1CCN(Cc2ccc(NC(=O)c3cncc(C#Cc4cnc5ccc(N[C@H]6CCOC6)nn45)c3)cc2C(F)(F)F)CC1,13.7%
8,Cc1ccc(NC(=O)c2ccc(-n3c(=O)[nH]c4ccccc4c3=O)cc2)cc1,80.2%
9,O=C(Nc1cccc(C(F)(F)F)c1)c1cncc(C#Cc2cnc3ccc(N4CCOCC4)nn23)c1,-24% (active)
10,CN1C/C(=C\c2ccc(O)cc2O)c2[o+]c3cc(O)ccc3cc2C1,107%
11,CCOc1ccc(/C=N/NC(=O)Cn2nc(Cc3ccc([N+](=O)[O-])cc3)c3onc(C)c3c2=O)cc1,19.4%
12,C[C@H]1[C@H](C)CC[C@]2(COC(=O)CCC(=O)NCC#CCN3CCNCC3)CC[C@]3(C)C(=CC[C@@H]4[C@@]5(C)CCCNC(C)(C)[C@@H]5CC[C@]43C)[C@H]12,66.9%
13,CNC(=O)c1cc(-c2ccc(NC(=O)Nc3ccc(C)cc3)cc2)nc2cccnc12,94.3%
14,COC[C@@H](CC(C)C)N=C1NC(=O)/C(=C/c2ccc3ncoc3c2)N1,20.3%
15,N#Cc1ccc(-c2nn(-c3ccc(C(=O)O)cc3)cc2CNc2cccc(Br)c2)cc1,13%
16,O=C(CNc1nc(-c2ccccc2)cs1)Nc1ccc(Cl)cc1,-30.3% (active)
17,COc1ccc(CCN2C(=O)/C(=C/c3csc(C#N)n3)SC2=S)cc1,47%
18,CN1CCN(c2ccc(Nc3nc(NCCNC(=O)c4ccc(C(F)(F)F)cc4)c4sccc4n3)cc2)CC1,38.5%
19,Cc1noc2c(Cc3ccccc3)nn(CC(=O)N/N=C/c3ccc(F)cc3)c(=O)c12,60.7%
20,Cc1cc(=O)oc2cc(OCCCCOc3ccc(/C=C/C(=O)Nc4ccc(F)c(Cl)c4)cc3)ccc12,88.7%

row,SMILES,growth
1,CN1CCN(Cc2ccc(C(=O)Nc3cccc(Nc4ccc5c(O)cccc5n4)c3)cc2C(F)(F)F)CC1,-0.427% (active)
2,N#Cc1c(NC(=O)c2cccc(C(F)(F)F)c2)sc2c1CCC(O)=C2,18.6%
3,N[C@@H](CSSC[C@H](N)C(=O)Nc1ccc(OCC2CCCC2)cc1)C(=O)Nc1ccc(OCC2CCCC2)cc1,-77.2% (active)
4,O=C(Nc1ccc(OCc2ccccc2)cc1)Nc1ccc(Cl)c(C(F)(F)F)c1,1.39% (active)
5,O=C(CNc1nc(-c2ccccc2)cs1)Nc1cccc([N+](=O)[O-])c1,-61.4% (active)
6,COc1cc2c(cc1OC)/C(=C\c1sc(Nc3ccc(O)cc3)nc1O)C(C(=O)O)=N2,85.4%
7,O=C(N/N=C/c1ccc(-c2cccc([N+](=O)[O-])c2)o1)c1[nH]c2ccc(Br)cc2c1-c1ccccc1,-50.9% (active)
8,CC(=O)c1ccc(Nc2nc(SC(C)C)nc(-c3ccccc3)c2C#N)cc1,1.21% (active)
9,O=C(CSc1nnc(-c2c[nH]c3ccccc23)n1-c1ccccc1)Nc1ccc(C(=O)/C=C/c2ccc(Cl)cc2)cc1,92.9%
10,CCOc1ccc(/C=N/NC(=O)Cn2nc(Cc3ccccc3)c3onc(C)c3c2=O)cc1,16.1%
11,O=C1Nc2cc(-c3ccc(NC(=O)c4cccs4)cc3)ccc2/C1=C/c1ccc[nH]1,62.1%
12,O=C(Nc1ccc(OCC(=O)c2ccccc2)cc1)Nc1ccc(Cl)c(C(F)(F)F)c1,18.5%
13,COc1ccc(/C=C/C(=O)c2ccc(NC(=O)CN3C(=O)NC(C)(c4ccccc4)C3=O)cc2)cc1 (stereo not given),102%
14,Cc1cc(C)cc(Oc2cccc(-c3c(C)nnn3C3CCN(CCN(C)C)CC3)n2)c1,32.4%
15,CC(=O)Nc1ccc(-n2cnc3cc(-c4ccc(NS(C)(=O)=O)cc4)ccc32)cc1,70.5%
16,COc1ccc2[nH]c(=O)c(CSc3ccc(Nc4nccc(-c5ccc(Cl)cc5)n4)cc3)cc2c1,73.7%
17,O=C(Cn1cc(CSc2nnc3oc4ccccc4n23)nn1)Nc1ccc(Br)cc1,51.3%
18,CCCCCc1ccc(S(=O)(=O)Nc2cc(-c3csc(N(C)C(C)=O)n3)ccc2N2CCN(C)CC2)cc1,32.7%
19,Cc1ccc2nc3c(nc2c1)c1cc(I)ccc1n3CCN(C)C,12.5%
20,CCOC(=O)C1NN(c2ccc(S(N)(=O)=O)cc2)c2nc3nc(-c4cccs4)cc(-c4cccs4)c3c(=O)n21 (stereo not given),88.6%

# — PubChem BioAssay (NCI)
